For 42 sequences, binding signal results are on record in publication PMC7819943, “Rice protein-binding microarrays: a tool to detect cis-acting elements near promoter regions in rice”.

The full ranking holds about 35,000 sequences; the median of “fluorescence intensity (a.u.)” is about 10,000, and the highest 2% start at about 52,000. The entries come from a sample that favours the highest values as a whole.

In this assay the target is T1, OsWOX13 (Oryza sativa, UniProt Q5QMM3 1-267).
T1 sequence: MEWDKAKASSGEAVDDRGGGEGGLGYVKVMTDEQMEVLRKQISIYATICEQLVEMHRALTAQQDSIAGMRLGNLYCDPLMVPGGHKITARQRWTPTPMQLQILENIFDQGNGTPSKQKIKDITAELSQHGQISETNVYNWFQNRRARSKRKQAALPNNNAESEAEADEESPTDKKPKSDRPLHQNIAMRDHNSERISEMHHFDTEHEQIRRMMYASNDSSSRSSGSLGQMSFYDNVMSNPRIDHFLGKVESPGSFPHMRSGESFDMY
As to the kind of experiment: protein-binding microarray (RPBM); PBS, 2% BSA, 51.3 ng/ul salmon testes DNA, 50 uM zinc acetate, 200 nM TF, 25 C, 1 h; high values mean tight binding. Conditions: protein: recombinant; tags: N-terminal polyhistidine and DsRed monomer fusion (pET32a); label: CyDye5-dUTP incorporated in the synthesized complementary strand; 3' TTTTT single-stranded linker to array surface; dsDNA, one strand shown. Summed up: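 An Axon 4000B scanner gave the binding signal as per-feature fluorescence intensity in arbitrary units. This followed washing of a custom Agilent array that had been incubated for 1 h at 25 °C with 200 nM protein in PBS, 2% BSA, salmon testes DNA and 50 µM zinc acetate. The proteins were transcription factors fused at the N-terminus to polyhistidine and DsRed, expressed in E. coli BL21-CodonPlus and purified on Ni–NTA.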
Take “AGTTTGGATTTTGGTTGAAATTGAAGATAATGTGACTGAACGGAGTCACCTAGTGCAG”: the binding signal was 3240 fluorescence intensity (a.u.).

As to “CACATCAACCTGCACCAATCATGCCATCGAGATCACAACACGGAGTCACCTAGTGCAG”, the binding signal was 3970 fluorescence intensity (a.u.).

Consider “CATATTGACAGCTTTGTAATTGCATTTGACAGGTTCAACCCGGAGTCACCTAGTGCAG”, for which the binding signal was 60500 fluorescence intensity (a.u.).

As to “GTTAATTAATTATATTATAATAATTCTCTCAATTTGTCGCCGGAGTCACCTAGTGCAG”, the binding signal was 65500 fluorescence intensity (a.u.).

Regarding “AACAGCTGATGAGTGATGATTGACAGACATCACACGCGGACGGAGTCACCTAGTGCAG”, the binding signal is 57600 fluorescence intensity (a.u.).

As to “TACTAAATTGACTATGGACGATTTAGAGCTCGTAGTTGGCCGGAGTCACCTAGTGCAG”, the binding signal is 53600 fluorescence intensity (a.u.).

Regarding “TCAAATACTGCTGATTATACATACCCACATGTGTTGAATGCGGAGTCACCTAGTGCAG”, the binding signal is 3580 fluorescence intensity (a.u.).

Turning to “CTGTTCACACGGATTGATCATTGATGGATCCATGCTGATGCGGAGTCACCTAGTGCAG”, the binding signal is 9220 fluorescence intensity (a.u.).

With “TTCTGTAATTGATGCTCCTGCATTTTAGTGTATAAGTGTACGGAGTCACCTAGTGCAG”, the binding signal was 36500 fluorescence intensity (a.u.).

Regarding “ATGATTTGCATGATTGCTTGCTTGCTTGCTGCTATGGCCACGGAGTCACCTAGTGCAG”, the binding signal was 62700 fluorescence intensity (a.u.).

As to “CTGCTGCTTGATTATTTGGGTTCAACTGGCAAGAACTATGCGGAGTCACCTAGTGCAG”, the binding signal is 8890 fluorescence intensity (a.u.).

Take “TGTATTTAATTAGTTTGACAGAAACAAATTTGCTCAGTTACGGAGTCACCTAGTGCAG”: the binding signal was 37100 fluorescence intensity (a.u.).

Take “GACAGTTTGATTTCCTCTTGTGTTTATGCATTATTTTGTGCGGAGTCACCTAGTGCAG”: the binding signal was 3640 fluorescence intensity (a.u.).

Take “GAAATTATTTGAAATTTTGACTGATTTTGAATGAATTTGACGGAGTCACCTAGTGCAG”: the binding signal was 15200 fluorescence intensity (a.u.).

Regarding “TTATAATTGTAAATTTTACAAATTAGTCCTCACCTGTTCTCGGAGTCACCTAGTGCAG”, the binding signal is 53400 fluorescence intensity (a.u.).

Take “AGTATAATGACTGTTAGATCTCCATAAAACTGGCCACAAACGGAGTCACCTAGTGCAG”: the binding signal was 3510 fluorescence intensity (a.u.).

For the sequence “CTTGTTATTGAATAATGGATTAACTAACTAATAACTAACGCGGAGTCACCTAGTGCAG”, the binding signal is 12800 fluorescence intensity (a.u.).

On to “AGCGATTAGTAAGTGGATTGGATCTAACTAAGCTTGCTACCGGAGTCACCTAGTGCAG”, for which the binding signal is 9310 fluorescence intensity (a.u.).

Turning to “TCCAAATCCTACAATAATTGATTGAATCAAACACAGAAAGCGGAGTCACCTAGTGCAG”, the binding signal was 41200 fluorescence intensity (a.u.).

Turning to “AGACTTAATTGTAACTGTGTACTACTACGAGCTTAATCAGCGGAGTCACCTAGTGCAG”, the binding signal was 28400 fluorescence intensity (a.u.).

“TAATCATGTTAAATTGATGTTATTAGATTTATCATTAAACCGGAGTCACCTAGTGCAG”: the binding signal was 14900 fluorescence intensity (a.u.).

Consider “TTATCGAACATACTAATTGACTCTCAGGGAGTCAAGGATCCGGAGTCACCTAGTGCAG”, for which the binding signal is 7680 fluorescence intensity (a.u.).

In the case of “ATTGACAAGATAGATTGTTGCCCAATTTTCGAAGATGCTCCGGAGTCACCTAGTGCAG”, the binding signal is 42000 fluorescence intensity (a.u.).

Consider “AGCCTAATTACGCCATGATTTGACAATGTGGTGCTACAGTCGGAGTCACCTAGTGCAG”, for which the binding signal was 58300 fluorescence intensity (a.u.).

As to “TTGTGATTGATTTCACACCCAAACAACAAGTAGTCAGCTACGGAGTCACCTAGTGCAG”, the binding signal is 61300 fluorescence intensity (a.u.).

For “ATGTTCCTATCAGTTGCTAATTATTAGTGTGACATCAATCCGGAGTCACCTAGTGCAG”, the binding signal was 16300 fluorescence intensity (a.u.).

For “ATCTGATTGATACAGTACTTATTCACTGGAGTAGTATTTCCGGAGTCACCTAGTGCAG”, the binding signal was 40800 fluorescence intensity (a.u.).

In the case of “AATTCTAATTGGGGAGCATTTAAAGGCTGGGTTTTAGTGGCGGAGTCACCTAGTGCAG”, the binding signal is 20100 fluorescence intensity (a.u.).

For the sequence “TGTGATGAATTGAGCGAACCAGCAGGGCTTCGCCGCTCCCCGGAGTCACCTAGTGCAG”, the binding signal is 5470 fluorescence intensity (a.u.).

On to “ATTCTTAAATTGTTTTAACTAATACTTAATCAGCCATGAACGGAGTCACCTAGTGCAG”, for which the binding signal is 7790 fluorescence intensity (a.u.).

Take “TAAATTGGCTATTACATTAGTTATAAATGATTTGGAGCTACGGAGTCACCTAGTGCAG”: the binding signal is 34400 fluorescence intensity (a.u.).

On to “GACATTAATTAATTTAAATTAACGCTCACTGTTCATCGCCCGGAGTCACCTAGTGCAG”, for which the binding signal is 65500 fluorescence intensity (a.u.).

In the case of “TGCTGGATTGTATTGATGTGTGTGCTTACCTAGTATAAATCGGAGTCACCTAGTGCAG”, the binding signal was 3580 fluorescence intensity (a.u.).

With “CTCCCAAGTAAATGATTTGAAATACCCGATCTAATTATTACGGAGTCACCTAGTGCAG”, the binding signal was 3180 fluorescence intensity (a.u.).

As to “GGGGATGGAAGGGTGATTGAGAGTAAGAATTGGAGGTGATCGGAGTCACCTAGTGCAG”, the binding signal was 30000 fluorescence intensity (a.u.).

With “ATTTGATCCAAATTATATGGTTATTAATCAAATCCCATAGCGGAGTCACCTAGTGCAG”, the binding signal was 10200 fluorescence intensity (a.u.).

For “TGGTCAGATAGCTAGATTGATATCCCTCTCTCTCTCTCACCGGAGTCACCTAGTGCAG”, the binding signal is 13900 fluorescence intensity (a.u.).

Turning to “TCATAATTGGATGGCATTGTACTGTGATTTGTTTGTGTTGCGGAGTCACCTAGTGCAG”, the binding signal is 49200 fluorescence intensity (a.u.).

As for “ACTTTTCTATTTAATTTTATCTATTTTCTTAATAACTATGCGGAGTCACCTAGTGCAG”, the binding signal is 4340 fluorescence intensity (a.u.).

For “GGTGATTGCATTTGATTGGGTGGAAAAGGTTTGATTTTGTCGGAGTCACCTAGTGCAG”, the binding signal was 64900 fluorescence intensity (a.u.).

For the sequence “AAAATATAATCAAAATAATTTACTTATCCATGTAATCATACGGAGTCACCTAGTGCAG”, the binding signal was 3770 fluorescence intensity (a.u.).

In the case of “ACTAATCATCACATCGCTGTCTCAGATTCTCAGTGACAGACGGAGTCACCTAGTGCAG”, the binding signal was 4120 fluorescence intensity (a.u.).
